PubChem BioAssay (NCATS)
“And” between values parts separate entries of the source, which are not always exact repeats. Identical values can stand only once. Results filed as inconclusive are left out. A number with no mark means an inactive call. Calls come from the whole dose curve; as a rule, active = well fitted curve in either direction with a large enough effect (not every such curve was filed as active); inconclusive = small, poorly fitted or top-dose-only effect, or another doubt; inactive = flat fitted curve, though single readings scatter.

Test: AP1 Signaling Pathway (AID 357);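 note: ME-180 reporter cells stimulated with EGF at its EC50 level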
Conditions: ME-180 (cervical carcinoma) AP-1-bla reporter, EGF-induced, beta-lactamase ratio, 5 h; at 17.2 µM (top of the series)
How it was run: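 Beta-lactamase reporter under AP-1 response element, ME-180 background. Stimulus: EC50 EGF. Compound exposure 5 h, 37 °C. Detection: CCF4, 2.5 h RT, 460/530 nm. Values: AC50 from titration.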
% is set by controls: 0 for no effect and ±100 for the full control effect.

SMILES | activity change, negative = inhibition
C[C@]12C[C@H](O)[C@H]3[C@@H](CCC4=CC(=O)CC[C@@]43C)[C@@H]1CC[C@@H]2C(=O)CO | 0.397%
CC1=C(/C=C/C(C)=C/C=C/C(C)=C/C(=O)O)C(C)(C)CCC1 | -14.6%
COC(=O)C1=C(C)NC(C)=C(C(=O)OC)C1c1ccccc1[N+](=O)[O-] | -27.7%
Nc1ccc(S(=O)(=O)Nc2nccs2)cc1 | -3.49%
c1ccc2c(CC3=NCCN3)cccc2c1 | 14% and 7.7%
COc1ccc(Cl)cc1C(=O)NCCc1ccc(S(=O)(=O)NC(=O)NC2CCCCC2)cc1 | -12.3% and -19.5%
Cc1c(Cl)cccc1Nc1ccccc1C(=O)O | -25.1% and -19.5%
Cc1cc(N)c2ccccc2[n+]1CCCCCCCCCC[n+]1c(C)cc(N)c2ccccc21 | -20.8%
CCN(CC)CCNC(=O)c1cc(Cl)c(N)cc1OC | 0.248% and 1.7%
c1ccc(CN(CC2=NCCN2)c2ccccc2)cc1 | 6.18% and 2.47% and 4.31%
CC1(C)OC(=O)NC1=O | 5.67%
CC(C)NC[C@H](O)c1ccc(O)c(O)c1 | 3.55% and -12.3%
Nc1ccc(S(=O)(=O)Nc2ccc(Cl)nn2)cc1 | 7.06%
CCCCN1CCCC[C@H]1C(=O)Nc1c(C)cccc1C | 0.542%
NS(=O)(=O)c1cc2c(cc1Cl)NC(CSCc1ccccc1)=NS2(=O)=O | -6.04% and -5.71%
CCn1cc(C(=O)O)c(=O)c2cnc(N3CCNCC3)nc21 | 8.66% and 0.464%

SMILES | activity change, negative = inhibition
C#CCN(C)Cc1ccccc1 | -4.72% and 6.12%
CCCCN(CCCC)CCCOC(=O)c1ccc(N)cc1 | -6.24% and -3.31%
COc1ccc2c(c1)C(=O)N(CCc1ccc(S(=O)(=O)NC(=O)NC3CCCCC3)cc1)C(=O)C2(C)C | 12.1%
CCOc1ccc2ccccc2c1C(=O)N[C@@H]1C(=O)N2[C@@H]1SC(C)(C)[C@@H]2C(=O)O | 0.437%
CNCCCC1c2ccccc2C=Cc2ccccc21 | -3.44% and 2.28%
N=c1c[n+](N2CCOCC2)[n-]o1 | 18.9%
Cc1cc2c(cc1S(N)(=O)=O)S(=O)(=O)CCC2 | 4.34%
CCCCOC(=O)c1ccc(O)cc1 | -21.4%
Nc1ccc(S(=O)(=O)NC(=O)c2ccccc2)cc1 | 13.8% and 7.16%
CCC(=O)c1ccc(O)cc1 | -4.26%
CC1=C(CC(=O)O)c2cc(F)ccc2/C1=C\c1ccc(S(C)=O)cc1 (stereo unspecified) | 6.13%
OCCN1CCN(CCCN2c3ccccc3Sc3ccc(Cl)cc32)CC1 | 25.4% and 10.4%
Cc1cc(CC(=O)O)n(C)c1C(=O)c1ccc(Cl)cc1 | 2.5%
CCN(CC)CCOC(=O)C1(C2CCCCC2)CCCCC1 | 21%
CC(=O)c1ccc2c(c1)N(CCCN(C)C)c1ccccc1S2 | 24.3%
